High-throughput results as filed in PubChem.
CYP2C19 inh = inhibitors of human CYP2C19; AID 778; CYP2C19 Supersomes, luciferin-H EGE luminescence, 30 min; inhibition, % at 5 µM; P33261; 96,000 compounds, 21% hits;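 active means CYP2C19 inhibition above a set limit at 5 µM in the primary screen, cut at about 50% in these data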;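 further: plate controls were negative control wells for no effect and 2.5 mM tranylcypromine positive control for full effect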
MRP-1 activ = activates MRP-1; H69AR cells + doxorubicin, viability rescue, CellTiter-Glo; viability increase, % at 10 µM; 140,000 compounds, 0.61% hits; AID 799;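 active means viability gain under doxorubicin at or above a set limit, the compound median plus 3 SD, cut at about 4.7% in these data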;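 further: MRP-1 overexpressing cells given doxorubicin 25 µM after compound pretreatment; 18-22 h compound pretreatment then 72 h with doxorubicin before readout; 0% = doxorubicin-only wells and 100% = vehicle-treated cells without doxorubicin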
CYP2C9 act = increases human cytochrome P450 2C9 activity; P11712; recombinant CYP2C9, luciferin-H conversion, luminescence; active compounds read high; factor 1 = untreated enzyme, 0 = blocked; activation factor at 5 µM; 96,000 compounds, 1.4% hits; AID 1024;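 active means activation factor of 2 or more for CYP2C9 at a 5 µM dose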;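 further: 0 = sulfaphenazole-blocked wells and 1 = vehicle-only wells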
Target sequence (P11712 whole entry, looked up): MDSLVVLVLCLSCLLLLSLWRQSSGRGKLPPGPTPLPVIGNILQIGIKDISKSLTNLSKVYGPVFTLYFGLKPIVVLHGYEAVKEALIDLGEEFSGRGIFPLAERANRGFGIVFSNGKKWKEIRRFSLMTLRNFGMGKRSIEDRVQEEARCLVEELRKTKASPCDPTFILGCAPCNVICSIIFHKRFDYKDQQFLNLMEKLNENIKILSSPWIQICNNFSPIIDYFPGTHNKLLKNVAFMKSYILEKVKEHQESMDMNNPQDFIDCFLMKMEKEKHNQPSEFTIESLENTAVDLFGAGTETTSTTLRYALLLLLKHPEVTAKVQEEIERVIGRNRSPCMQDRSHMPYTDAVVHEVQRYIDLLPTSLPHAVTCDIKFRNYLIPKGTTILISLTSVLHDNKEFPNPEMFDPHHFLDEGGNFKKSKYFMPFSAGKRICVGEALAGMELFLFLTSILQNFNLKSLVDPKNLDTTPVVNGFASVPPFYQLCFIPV
CYP2C9 inhib = inhibitors of human CYP2C9; P11712; CYP2C9 Supersomes, luciferin-H conversion, luminescence; inhibition, % at 5 µM; 96,000 compounds, 20% hits; AID 777;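 active means blocking of liver enzyme CYP2C9 beyond about 50% at 5 µM, limit read from the data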
MRP resist rev = compounds reversing MRP-mediated drug resistance | H69AR cells + 2 uM doxorubicin, CellTiter-Glo, 72 h | differential viability (reversal), % at 10 µM | AID 602 | 85,000 compounds, 0.04% hits;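 active means viability drop by adding the cancer drug above about 55%, with treated viability meeting a 40% cutoff, limit read from the data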;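 further: viability without doxorubicin minus viability with 2 µM doxorubicin for each compound; larger differential means the compound sensitizes cells more to doxorubicin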
CYP2C19 activ = increases human CYP2C19 enzyme activity; P33261; recombinant CYP2C19, luciferin-H EGE luminescence; active compounds read high; 0 = fully inhibited enzyme, 1 = untreated enzyme; activation factor at 5 µM; 96,000 tested, under 10 active;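 active means activation factor of at least 2 at 5 µM in the primary screen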;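 further: 0 = wells with 2.5 mM tranylcypromine and 1 = vehicle-only wells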
* marks the source's active call; other numbers are inactive results; / = no result given. A selection: hits, their analogues and other compounds. The true share with any hit is near 21%.

SMILES	CYP2C19 inh	MRP-1 activ	CYP2C9 act	CYP2C9 inhib	MRP resist rev	CYP2C19 activ
COC(=O)c1ccc(N2CCN(C)CC2)c(NC(=O)c2cc3ccccc3o2)c1	12	-2	0.6	38	-11	0.9
O=C(Nc1cccn2ncnc12)c1ccc(Cl)cc1Cl	7	-1	1.5	-52	/	0.9
O/N=C/c1cc(Cl)ccc1OCc1cccc2ccccc12	53*	-3	0.2	76*	/	0.5
O=C(NC(Cc1ccccc1)C(=O)NCc1ccccn1)c1ccco1 (centres undefined)	26	-1	0.9	7	-13	0.7
CCNC(=O)CCS(=O)(=O)c1ccc2ccccc2c1	/	-1	/	/	20	/
COc1ccc(C(=O)C(OC(=O)c2ccccc2Cl)c2ccccc2)cc1 (centres undefined)	/	2	/	/	/	/
CC(C)(C)c1ccc(C(=O)N2CCN(CCNC(=O)C(=O)NCc3ccccc3)CC2)cc1	/	1	/	/	/	/
CCOC(=O)c1sc2ncnc(N3CCN(c4ccc(OC)cc4)CC3)c2c1C	15	0	0.8	20	/	0.8
O=C(COc1ccccc1)NNc1c2ccccc2nc2ccccc12	15	-2	3.2*	-222	/	0.8
Clc1cccc(CN2CCCCCCC2)c1Cl	/	1	/	/	/	/
C/C=C/c1c(F)c(F)c(Oc2ccc(C(=O)O)cc2)c(F)c1F	1	0	0.2	81*	18	1
COc1ccc(NC(=O)c2c3c(nc4ccccc24)CCC3)cc1S(=O)(=O)N1CCOCC1	/	-2	/	/	/	/
COc1ccc(NC(=O)c2cccc(OC(F)F)c2)cc1Cl	69*	0	1.1	-13	/	0.3
COc1ccc2c(c1)C(C1C(=O)CCCC1=O)c1ccccc1O2 (centres undefined)	3	-4	0.4	64*	/	1
CCOC(=O)C1=C(C)N(C2CCCCC2)C(=O)C1	94*	-3	0.6	41	-1	0.1
Cc1ccc(CCNC(=O)C2CCN(S(=O)(=O)c3cccc4nonc34)CC2)cc1	5	-2	1.2	-22	-1	0.9
O=C(NCc1ccc2c(c1)OCO2)c1cccs1	93*	-2	0.3	67*	0	0.1
O=C(C1CC1)N1CCN=C1SCc1cccc(C(F)(F)F)c1	95*	0	0.3	70*	6	0
O=C(Nc1ccc2nn(-c3ccccc3)nc2c1)c1ccc2c(c1)OCCO2	59*	1	0.4	56*	-21	0.4
O=S(=O)(c1ccc(Oc2ccc(Br)cc2)cc1)N1CCOCC1	75*	-2	0.4	64*	15	0.2
Cc1cc(C)c(C#N)c(SCC(=O)N2CCN(Cc3ccccc3)CC2)n1	52*	-2	0.7	30	/	0.5
Cc1c(Cl)cccc1NC(=O)C1NC(=O)CC1c1ccccc1 (centres undefined)	81*	-1	0.5	46	20	0.2
Cc1ccnc(NC(=O)CCC(=O)N(CC(=O)NCc2ccccc2)c2ccc3c(c2)OCO3)c1	/	-4	/	/	-15	/
CC(Oc1ccccc1)C(=O)Nc1nc2c(s1)C(=O)CC(C)(C)C2 (centres undefined)	57*	1	0.4	61*	-6	0.4
Cc1ccc(NCc2nnc(SCC(=O)NCc3ccco3)n2CC2CCCO2)c(C)c1 (centres undefined)	5	-3	1.1	-8	2	0.9
SMILES	CYP2C19 inh	MRP-1 activ	CYP2C9 act	CYP2C9 inhib	MRP resist rev	CYP2C19 activ
Cc1ccc(C)c2[nH]c(=O)c(CN(Cc3ccc4c(c3)OCO4)Cc3nnnn3Cc3ccco3)cc12	38	-4	0.2	75*	-4	0.6
COc1ccc(NC(=O)Cn2cc(C(=O)c3ccco3)c3ccccc32)cc1	-11	6.7*	0.9	10	12	1.1
O=C(N/N=C\CCc1ccccc1)c1ccco1	/	-1	/	/	/	/
COc1ccc(OC)c(C(c2nnnn2C2CCCC2)N2CCN(c3ccccc3F)CC2)c1 (centres undefined)	95*	1	0.1	94*	5	0.1
COc1ccc(S(=O)(=O)Nc2ccc3c(c2)OCO3)cc1OC	100*	-2	0.5	47	-10	0
O=C(NC1(C(F)(F)F)NC(=O)N(Cc2cccnc2)C1=O)c1cccs1 (centres undefined)	52*	1	0.6	37	-8	0.5
CN(C)S(=O)(=O)Nc1ccc2c(c1)Cc1ccccc1-2	43	-2	0.1	94*	-7	0.6
CCN(CC)S(=O)(=O)c1cccc(NC(=O)C(=O)c2c(-c3ccccc3)cc3ccccn23)c1	57*	4	0.4	65*	/	0.4
CCOc1cc(-c2c(C)c(CC)nc(N)c2C#N)ccc1O	63*	-2	0.8	23	-36	0.4
Cc1cc(C)n(-c2nc(NC(C)(C)C)nc(NC(C)(C)C)n2)n1	-4	-3	0.9	8	/	1
Oc1ccccc1C1=Nc2nc3ccccc3n2C(c2ccccc2)C1 (centres undefined)	92*	-6	0	99*	-1	0.1
CCOC(=O)C1=C(CN2CCSCC2)NC(=O)NC1c1cc(C)ccc1C (centres undefined)	38	-2	0.4	56*	4	0.6
O=C(Cc1cc(=O)[nH]c(=O)[nH]1)NCc1ccccc1	/	0	/	/	/	/
COc1ccc2nc(NNC(=O)C3COc4ccccc4O3)sc2c1 (centres undefined)	/	-4	/	/	/	/
COc1ccc2c3c(cccc13)OCC2=O	51*	-3	0.6	40	-7	0.5
Cc1ccc(-n2ncc3c(=O)n(CC#N)cnc32)cc1C	20	0	0.8	18	4	0.8
CC(C)(C)NC(=O)C(c1ccncc1)N(Cc1cccs1)C(=O)Cn1nnc(-c2cccs2)n1 (centres undefined)	92*	-2	0.1	92*	0	0.1
O=C(Nc1ccccc1)Nc1ccc(Br)c(Cl)c1	/	-5	/	/	/	/
c1ccc(-n2nnnc2-n2ccnc2)cc1	15	-1	1	-1	-7	0.9
CCN(CC)S(=O)(=O)c1cccc(-c2nnc(SCC(=O)NC3CCCCCC3)n2N)c1	57*	-1	0.4	60*	-29	0.4
Cc1ccc(NC(=O)CSC2=Nc3ccccc3C3CC=NN23)c(C)c1 (centres undefined)	93*	-2	0.6	37	/	0.1
Cc1cc(N2CCCCC2)n2ncc(-c3ccc(Cl)cc3)c2n1	29	-2	0.4	57*	5	0.7
O=C(CN1CCc2ccccc2C1)Nc1ccc(Br)cc1	90*	2	0.6	42	6	0.1
Cc1ccn2cc(CSc3ccccc3N)nc2c1	39	-5	0.8	19	-5	0.6
N#Cc1ccc(/C=N/NC(=O)CCc2ccc(S(=O)(=O)N3CCOCC3)cc2)cc1	/	-1	/	/	/	/
COc1ccccc1-c1cc(C(=O)NCCc2ccccc2)no1	25	-2	3.7*	-268	-18	0.7
COc1ccc(/C=N/NC(=O)c2ccco2)cc1Cn1nc(C)cc1C	/	-3	/	/	/	/
